{"source": "PubChem BioAssay", "note": "Where “and” joins values, the source holds several entries; their conditions need not be identical. Equal entries are not always repeated. A number with no mark means an inactive call. How the calls were made is not given here.", "data": [{"molecular_target": "Pantothenate synthetase (Mycobacterium tuberculosis (strain ATCC 25618 / H37Rv)) (UniProt P9WIL5)", "sequence (P9WIL5 whole entry, looked up)": "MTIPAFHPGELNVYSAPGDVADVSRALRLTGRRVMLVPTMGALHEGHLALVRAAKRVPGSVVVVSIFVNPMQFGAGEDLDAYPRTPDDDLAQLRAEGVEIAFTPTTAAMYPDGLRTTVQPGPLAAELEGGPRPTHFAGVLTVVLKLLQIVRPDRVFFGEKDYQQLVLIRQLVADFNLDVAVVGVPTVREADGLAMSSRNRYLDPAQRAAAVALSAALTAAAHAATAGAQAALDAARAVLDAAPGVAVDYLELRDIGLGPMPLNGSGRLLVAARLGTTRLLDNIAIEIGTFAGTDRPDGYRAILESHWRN", "test": "Coupled enzyme confirmation of inhibitors against recombinant Mtb PanC (AID 375);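 further: 0% = full reaction with vehicle and 100% = no enzyme background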", "details": "coupled enzyme assay; at 10 µM, stronger effect = higher value", "values": [{"smiles": "CCn1c(=N)n(CC(=O)c2ccco2)c2ccccc21", "inhibition": "0%"}, {"smiles": "O=C1CC(c2ccccc2)CC(O)=C1C=NCCN1CCOCC1", "note": "(configuration not stated)", "inhibition": "5%"}, {"smiles": "Cc1cnc(SCCc2ccncc2)nc1C", "inhibition": "2%"}, {"smiles": "Cc1cccc(NC(=O)c2cc3n(n2)C(C(F)(F)F)CC(c2ccc4c(c2)OCO4)N3)c1", "note": "(configuration not stated)", "inhibition": "4%"}, {"smiles": "COc1cc([C@@H]2c3cc4c(cc3[C@H](O)[C@H]3COC(=O)[C@H]23)OCO4)cc(OC)c1OC", "inhibition": "0%"}, {"smiles": "CCOc1ccccc1C(=O)NCCCn1ccnc1", "inhibition": "14%"}, {"smiles": "CN(C)Cc1c(O)ccc2oc(Cc3ccccc3)cc12", "inhibition": "8%"}, {"smiles": "COc1ccc(C)cc1S(=O)(=O)Nc1cccnc1", "inhibition": "0%"}, {"smiles": "c1ccc(CN(CC2=NCCN2)c2ccccc2)cc1", "inhibition": "0% and 2%"}, {"smiles": "COc1ccc(CCn2c(-c3ccco3)nc3ccccc3c2=O)cc1OC", "inhibition": "0%"}, {"smiles": "CC(=O)NC(C)C(=O)OCc1ccc(Cl)cc1Cl", "note": "(configuration not stated)", "inhibition": "0%"}, {"smiles": "CC(=O)OCC(=O)[C@H]1CC[C@H]2[C@@H]3CC=C4C[C@@H](O)CC[C@]4(C)[C@H]3CC[C@]12C", "inhibition": "1%"}, {"smiles": "Nc1cc(C(=O)O)ccc1Nc1ccccc1", "inhibition": "0%"}, {"smiles": "O=C(O)c1ccc(C2SCC(=O)N2Cc2ccccc2)cc1", "note": "(configuration not stated)", "inhibition": "2%"}, {"smiles": "NS(=O)(=O)c1cc2c(cc1Cl)NC(C1C[C@H]3C=C[C@@H]1C3)NS2(=O)=O", "note": "(some centres not stated)", "inhibition": "0%"}, {"smiles": "O=C(O)C1C2C=CC(O2)C1C(=O)NCc1ccc(Cl)cc1", "note": "(configuration not stated)", "inhibition": "13%"}, {"smiles": "Cn1c(=O)c2c3c(sc2n2c(SCC(=O)c4ccc(Cl)cc4)nnc12)COC(C)(C)C3", "inhibition": "0%"}]}]}
